Assay results: PubChem BioAssay (NCATS)
Records with an inconclusive call do not appear. A call without a number means that no potency is given here. A number with no mark means an inactive call. The source made the active and inactive calls. Unless noted, the call rests on the fitted dose curve; in most records, active means well fitted curve in the direction sought with a large enough effect; inconclusive means small, poorly fitted or top-dose-only effect, or another doubt; inactive means no such curve, though single readings can be large; an effect the other way counts as inactive or inconclusive.

Biological target: Calcium and integrin-binding protein 1 (Homo sapiens) (UniProt Q99828)
Test: Validation qHTS for Identification of Calcium Integrin Binding protein 1 (CIB1) Competitor (AID 1508618); further: potency means the concentration at half of the fitted maximal effect
Conditions: CIB1-GST / FITC-alphaIIb peptide fluorescence polarization; series mostly up to 114 µM
In short: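 Displacement of FITC-alphaIIb peptide (100 nM) from CIB1-GST (1 uM) is monitored by polarization in quantitative HTS format; buffer carries 5 mM CaCl2 and 125 mM NaCl at pH 7.4, incubations are at room temperature.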

Calcium and integrin-binding protein 1 (Homo sapiens), sequence (Q99828 whole entry, looked up): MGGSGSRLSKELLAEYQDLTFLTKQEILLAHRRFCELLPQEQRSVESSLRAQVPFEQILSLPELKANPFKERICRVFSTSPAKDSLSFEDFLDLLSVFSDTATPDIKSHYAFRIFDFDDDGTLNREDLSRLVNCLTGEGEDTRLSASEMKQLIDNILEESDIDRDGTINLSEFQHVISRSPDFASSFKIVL

SMILES | Potency
NC(Cc1cc(O)c(O)cc1O)C(=O)O (configuration not stated) | 35.5 µM (active)
COc1ccc2c(c1)C13CCCCC1C(C2)N(C)CC3 (configuration not stated) | inactive
CN1C2CCC1CC(OC(c1ccccc1)c1ccccc1N)C2 (configuration not stated) | inactive
Clc1ccc(N2CC3CCC(C2)N3)nn1 | inactive
Nc1ccc(CCN2CCN(c3cccc(C(F)(F)F)c3)CC2)cc1 | inactive
NCC(CP(=O)(O)O)c1ccc(Cl)cc1 (configuration not stated) | inactive
c1ccc2c(N3CCNCC3)cccc2c1 | inactive
N#C/C(=C/c1ccc(O)c(O)c1)C(N)=S | inactive
C[C@H](N)CN1CCc2ccc(Br)cc21 | inactive
CN1CC[C@@]2(C)c3cc(OC(=O)Nc4ccccc4)ccc3N(C)[C@@H]12 | inactive

System: not listed separately
Test: Counterscreen qHTS for small molecule stabilizers of the endoplasmic reticulum resident proteome: GLuc-NoTag assay (AID 1508627);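 further: SH-SY5Y cells given compound then 100 nM thapsigargin to empty ER calcium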
Conditions: Gaussia luciferase NoTag secretion counterscreen, luminescence, thapsigargin 100 nM for final 4 h; series mostly up to 76.4 µM
In short: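 Counterscreen line: SH-SY5Y-GLuc-NoTag cells, treated with compound 19 hr before a 4 hr, 100 nM thapsigargin calcium depletion. Secreted Gaussia luciferase in the medium was measured by luminescence after coelenterazine was added (0.07x final), with cells unlysed.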

SMILES | outcome
COc1ccc2c(c1)C13CCCCC1C(C2)N(C)CC3 (configuration not stated) | inactive
CN1C2CCC1CC(OC(c1ccccc1)c1ccccc1N)C2 (configuration not stated) | inactive
Clc1ccc(N2CC3CCC(C2)N3)nn1 | inactive
Nc1ccc(CCN2CCN(c3cccc(C(F)(F)F)c3)CC2)cc1 | inactive
c1ccc2c(N3CCNCC3)cccc2c1 | inactive
N#C/C(=C/c1ccc(O)c(O)c1)C(N)=S | inactive
C[C@H](N)CN1CCc2ccc(Br)cc21 | inactive
CN1CC[C@@]2(C)c3cc(OC(=O)Nc4ccccc4)ccc3N(C)[C@@H]12 | inactive

System: not listed separately
Test: Confirmatory qHTS for small molecule stabilizers of the endoplasmic reticulum resident proteome: Secreted ER Calcium Modulated Protein (SERCaMP) assay (AID 1508628); further: potency means the concentration at half of the fitted maximal effect; nearly all actives have a fitted effect of over 40% in size
Conditions: SERCaMP secreted luciferase ER calcium/proteostasis reporter; series mostly up to 76.3 µM
In short: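 GLuc-SERCaMP-expressing SH-SY5Y cells, pretreated 16 h with compound, are challenged with thapsigargin to empty ER calcium stores; after 4 h, coelenterazine is added directly to the medium and luminescence is imaged.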

SMILES | Potency
COc1ccc2c(c1)C13CCCCC1C(C2)N(C)CC3 (configuration not stated) | 2 µM (active)
CN1C2CCC1CC(OC(c1ccccc1)c1ccccc1N)C2 (configuration not stated) | 31.6 µM (active)
N#C/C(=C/c1ccc(O)c(O)c1)C(N)=S | 10 µM (active)
CN1CC[C@@]2(C)c3cc(OC(=O)Nc4ccccc4)ccc3N(C)[C@@H]12 | 39.8 µM (active)

System: not listed separately
Test: Cell Viability qHTS for small molecule stabilizers of the endoplasmic reticulum resident proteome (AID 1508629);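 further: human SH-SY5Y neuroblastoma cells carrying the GLuc-SERCaMP reporter; compound exposure about 46 h in total before the viability read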
Conditions: cell viability counter-screen, 100 nM thapsigargin for final 4 h

SMILES | max response [%]
Clc1ccc(N2CC3CCC(C2)N3)nn1 | -7.5
Nc1ccc(CCN2CCN(c3cccc(C(F)(F)F)c3)CC2)cc1 | 11.7
C[C@H](N)CN1CCc2ccc(Br)cc21 | -3.5

System: not listed separately
Test: Cytotoxicity counterscreen for inhibitors of SARS-CoV-2 cell entry (AID 1645845; calls by dose curve; further: nearly all actives have a fitted effect of over 50% in size)
Conditions: cell viability (SARS-CoV-2 entry assay cells); series mostly up to 57.1 µM
In short: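 ATP-content luminescence (ATPLite 1step, 15 min RT) read after 48 h compound exposure of Expi293F cells stably expressing human ACE2; normalized to cells-only wells and media-only wells.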

SMILES | outcome
c1ccc2sc(SNC3CCCCC3)nc2c1 | inactive
Cc1ccccc1-n1c(CF)nc2ccc(N)cc2c1=O | inactive
CCCCC[C@@H](O)C1C(=O)OC(C)[C@H](O)/C=C/C=C/C=C/C=C/C=C(\C)C(O)C(O)C(O)C[C@H](O)C[C@H](O)C[C@H](O)C[C@H](O)C[C@@H]1O (some centres not stated) | inactive
O=C(C[C@@H]1NCCC[C@H]1O)Cn1cnc2cc(Br)c(Cl)cc2c1=O | inactive
CCC(=O)O[C@@](Cc1ccccc1)(c1ccccc1)[C@@H](C)CN(C)C | inactive
CC(=O)O[C@H]1CC[C@H]2[C@@H]3CCC4=CC(=O)CCC4=C3C=C[C@]12C | inactive
O=[N+]([O-])c1ccccc1 | inactive
C/C(=C\c1csc(C)n1)[C@@H]1C[C@@H]2O[C@]2(C)CCC[C@H](C)[C@H](O)[C@@H](C)C(=O)C(C)(C)[C@@H](O)CC(=O)O1 | inactive
CC(C)(O)[C@@H]1[C@H]2OC(=O)[C@@H]1[C@]1(O)C[C@H]3O[C@]34C(=O)O[C@H]2[C@]14C | inactive
Cn1sc(Cl)cc1=O | inactive
C=CC[C@]1(O)CC[C@H]2[C@@H]3CCC4=CCCC[C@@H]4[C@H]3CC[C@@]21C | inactive
C[C@@H](CO)NC(=O)[C@@H]1C=C2c3cccc4[nH]cc(c34)C[C@H]2N(C)C1 | inactive
C[C@]12CC[C@H]3[C@@H](CCC4=C(O)C(=O)CC[C@@H]43)[C@@H]1CC[C@@H]2OC(=O)CCC1CCCC1 | inactive
CC[C@H]1CN2CC[C@H]1C[C@@H]2[C@@H](O)c1ccnc2ccc(OC)cc12 | inactive
CCCCCCCCCC(=O)O[C@H]1CC[C@H]2[C@@H]3CCC4=CC(=O)CC[C@]4(C)[C@H]3CC[C@]12C | inactive

System: not listed separately
Test: VSVG counterscreen qHTS to identify inhibitors of SARS-CoV-2 cell entry (AID 1645847; calls by dose curve; further: potency means the concentration at half of the fitted maximal effect; nearly all actives have a fitted effect of over 65% in size)
Conditions: VSV-G pseudotyped particle entry, luciferase
In short: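 Entry of VSV-G pseudotyped particles into human ACE2-expressing HEK293 cells was measured by luciferase luminescence 48 h after infection, with compound added 1 h beforehand.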

SMILES | Potency
O=C1C2CC=CCC2C(=O)N1SC(Cl)(Cl)Cl (configuration not stated) | 15.2 µM (active)
C/C(=C\c1csc(C)n1)[C@@H]1C[C@@H]2O[C@]2(C)CCC[C@H](C)[C@H](O)[C@@H](C)C(=O)C(C)(C)[C@@H](O)CC(=O)O1 | 0.0341 µM (active)
CC[C@H](C)[C@H]1O[C@]2(C=C[C@@H]1C)C[C@@H]1C[C@@H](C/C=C(\C)[C@@H](O[C@H]3C[C@H](OC)[C@@H](O[C@H]4C[C@H](OC)[C@@H](O)[C@H](C)O4)[C@H](C)O3)[C@@H](C)/C=C/C=C3\CO[C@@H]4[C@H](O)C(C)=C[C@@H](C(=O)O1)[C@]34O)O2 | 12.1 µM (active)

Biological target: Papain (Carica papaya) (UniProt P00784)
Test: Primary qHTS assay for inhibitors of the protease papain (AID 1645873);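 further: papain turnover of Z-FR-AMC read as the AMC fluorescence gain over 10 min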
Conditions: papain Z-FR-AMC cleavage, AMC fluorescence; series mostly up to 49.8 µM

Papain (Carica papaya), sequence (P00784 whole entry, looked up): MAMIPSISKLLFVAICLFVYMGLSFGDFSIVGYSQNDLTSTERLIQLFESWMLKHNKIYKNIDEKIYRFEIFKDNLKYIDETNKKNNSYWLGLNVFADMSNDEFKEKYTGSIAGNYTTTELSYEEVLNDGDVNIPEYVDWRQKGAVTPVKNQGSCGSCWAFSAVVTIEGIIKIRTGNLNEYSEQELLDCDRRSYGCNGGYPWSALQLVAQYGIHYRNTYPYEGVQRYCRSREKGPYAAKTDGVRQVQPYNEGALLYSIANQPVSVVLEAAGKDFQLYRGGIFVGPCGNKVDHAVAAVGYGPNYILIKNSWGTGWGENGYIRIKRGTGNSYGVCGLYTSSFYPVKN

SMILES | Potency
COc1ccc2c(c1)C13CCCCC1C(C2)N(C)CC3 (configuration not stated) | inactive
CN1C2CCC1CC(OC(c1ccccc1)c1ccccc1N)C2 (configuration not stated) | inactive
Clc1ccc(N2CC3CCC(C2)N3)nn1 | inactive
Nc1ccc(CCN2CCN(c3cccc(C(F)(F)F)c3)CC2)cc1 | inactive
N#C/C(=C/c1ccc(O)c(O)c1)C(N)=S | inactive
C[C@H](N)CN1CCc2ccc(Br)cc21 | inactive

System: not listed separately
Test: Primary qHTS for inhibitors of nuclear receptor binding SET domain protein 2 (NSD2) in an isogenic RCH-ACV NSD2 p.E1099K mutant (9B) (AID 1645876); further: nearly all actives have a fitted effect of over 70% in size; further: potency means the concentration at half of the fitted maximal effect
Conditions: RCH-ACV (leukaemia line) NSD2 E1099K (9B) viability, CellTiter-Glo, 72 h; series mostly up to 44.9 µM

SMILES | Potency
C/C(=C\c1csc(C)n1)[C@@H]1C[C@@H]2O[C@]2(C)CCC[C@H](C)[C@H](O)[C@@H](C)C(=O)C(C)(C)[C@@H](O)CC(=O)O1 | 0.0066 µM (active)
N#C/C(=C/c1ccc(O)c(O)c1)C(N)=S | 8.2 µM (active)
CC[C@H]1CN2CC[C@H]1C[C@@H]2[C@@H](O)c1ccnc2ccc(OC)cc12 | inactive
